M1 PAM – human CHRM1 positive allosteric modulation. CHO-K1 hM1, Fluo-8 calcium fluorescence, ACh EC20; 0% = ACh EC20, 100% = maximal ACh. 360,000 compounds, 0.088% hits. P11229. activation, % at 3 µM; in the data active = activation above about 19%, passing the limit was not always enough
Target sequence (P11229 whole entry, looked up): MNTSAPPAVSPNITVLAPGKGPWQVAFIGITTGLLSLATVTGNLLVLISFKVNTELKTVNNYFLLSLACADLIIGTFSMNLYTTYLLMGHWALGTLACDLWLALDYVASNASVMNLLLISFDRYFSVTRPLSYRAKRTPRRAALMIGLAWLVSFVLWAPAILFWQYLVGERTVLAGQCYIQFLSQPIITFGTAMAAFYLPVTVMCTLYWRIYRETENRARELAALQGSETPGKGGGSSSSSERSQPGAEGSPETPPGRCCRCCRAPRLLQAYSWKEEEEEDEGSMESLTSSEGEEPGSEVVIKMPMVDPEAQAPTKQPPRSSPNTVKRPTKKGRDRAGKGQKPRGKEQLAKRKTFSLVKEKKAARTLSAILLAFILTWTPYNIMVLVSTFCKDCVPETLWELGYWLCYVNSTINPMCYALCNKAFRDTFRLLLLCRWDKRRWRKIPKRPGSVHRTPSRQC
CHRM1 antagonist – human CHRM1 antagonism | AID 588852 | 360,000 compounds, 1.3% hits | inhibition, % at 3 µM | CHO-K1 hM1, Fluo-8 calcium fluorescence, ACh EC80 antagonist;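 active = percent inhibition above its own plate's cutoff, namely the mean of that plate's compound wells plus 3 SD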;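 also: peak over basal fluorescence ratio during 140 s after agonist addition; 0% = ACh EC80 plus DMSO and 100% = DMSO alone without agonist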
M1 ag parental – M1 agonist counterscreen hit in parental CHO-K1 cells; Fluo-8 calcium fluorescence; scaled to maximal ATP response, vehicle zero; activation, % at 3 µM; 360,000 compounds, 0.48% hits; in the data active = activation above about 15%;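 also: untransfected CHO-K1 host cells lacking M1 receptor as counterscreen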
CHO-K1 Ca antag – nonselective inhibitor or artifact in parental CHO-K1 cells. ATP-induced calcium, Fluo-8 fluorescence. inhibition, % at 3 µM. 360,000 compounds, 0.6% hits. AID 602250;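 active = inhibition above a per-plate cutoff, the plate's mean sample inhibition plus 3 SD, cut at about 24% in these data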;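 also: 0% = DMSO plus EC80 ATP and 100% = DMSO alone without ATP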
CHO-K1 Ca PAM – counter-screen for M1 PAMs: effect in parental CHO-K1 cells. ATP EC20, Fluo-8 calcium fluorescence; 0% at ATP EC20, 100% at ATP max. AID 602247. 360,000 compounds, 0.02% hits. activation, % at 3 µM;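 active = activation above the run cutoff, the mean activation of all test compounds plus 3 SD, cut at about 40% in these data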;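 also: peak over basal fluorescence ratio in a 140 s read after ATP addition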
M1 ag – human M1 muscarinic receptor agonism; CHO-K1 hM1, Fluo-8 calcium fluorescence, agonist mode; 0% DMSO, 100% acetylcholine EC100; 360,000 compounds, 0.33% hits; AID 588814; activation, % at 3 µM; P11229;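 active = activation above the run's mean compound activation plus 3 SD, cut at about 16% in these data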;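 also: peak over basal fluorescence ratio within a 140 s kinetic read after compound addition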
* hit, by the source's call; . = not tested or not shown. Shown are actives, neighbours in structure and some others; about 2.3% of the full set was active somewhere.

SMILES	M1 PAM	CHRM1 antagonist	M1 ag parental	CHO-K1 Ca antag	CHO-K1 Ca PAM	M1 ag
COc1ccc(C(O)c2ncc(-c3ccccc3C)[nH]2)cc1F (stereo not given)	10.8	-8.7	1.5	6.3	-9.3	3.4
Cc1ccc(C(=O)CCC(=O)Nc2ccccc2F)cc1	6.5	-7.0	1.1	-13.0	24.6	-3.8
CCOc1ccc(C(=O)NC(C(=O)N2CCC2)C(C)C)cc1 (stereo not given)	2.6	-2.2	2.0	1.8	13.2	-3.3
COc1ccc(/C=C2\CN(Cc3ccccc3)C/C(=C\c3ccc(OC)c(O)c3)C2=O)cc1O	-15.6	28.3*	7.2	3.8	9.9	-1.7
CC(C)c1ccccc1NC(=O)COC(=O)c1c2c(nc3ccccc13)CCN(Cc1ccccc1)C2	-22.4	37.4*	7.0	20.5	9.5	-4.7
COc1ccc(NC(=O)N(C)C[C@H]2Oc3c(NS(=O)(=O)c4cccs4)cccc3C(=O)N([C@@H](C)CO)C[C@@H]2C)cc1	11.7	-4.1	-0.3	-9.2	10.3	2.2
O=C(O)c1ccccc1-c1nnc2c(Cl)cc(C(F)(F)F)cn12	5.2	95.0*	0.0	11.9	-2.4	0.3
CC(C)c1nc(=S)n(-c2ccccc2)[nH]1	3.4	-0.4	-0.2	28.2*	-7.3	-0.3
O=C1NC[C@@H](c2ccccc2)OC(=O)[C@H](Cc2ccc(F)cc2)C/C=C\C[C@H]1CC(=O)N(CCO)Cc1ccccc1	-8.1	16.4	4.6	10.3	-13.1	-6.2
CSc1ncccc1C(=O)N1CCC1(C)C(=O)NC(C)C (stereo not given)	7.8	-13.2	0.1	-4.1	2.0	-2.4
COC(=O)[C@@]12CCCCN1[C@H](c1ccc(-c3ccc4c(c3)OCO4)cc1)[C@H]1C(=O)N(C)C(=O)[C@H]12	-1.6	8.9	0.5	-11.8	12.1	-6.4
CC1(C)Cc2c(C#N)c(N3CCCC3)nc(-c3ccco3)c2CO1	0.9	2.6	-0.3	-8.7	9.8	-1.9
Cc1ccc(NC(=O)C2CCN(c3ncnc4sc(C)c(C)c34)CC2)cc1S(=O)(=O)N(C)C	-8.3	14.4	6.9	5.1	3.0	-2.2
Cc1ccc(C(=O)OCC(=O)c2ccc(Br)cc2)cc1S(=O)(=O)N1CCOCC1	-13.4	12.7	7.7	-10.7	6.2	-3.2
C[C@H]1COc2cccc(N(C)CCO)c2S(=O)(=O)N1	.	.	0.7	-11.1	9.9	.
COc1ccc(CNC(=O)c2cccc3c(-c4cccnc4)coc23)cc1OC	-16.8	33.9*	15.2*	27.7*	-8.1	4.4
COc1ccc(CCNC(=O)c2ccc(CS(=O)(=O)c3ccc(Cl)cc3)o2)cc1OC	-25.0	30.1*	16.8*	-0.4	-3.9	4.3
CN(NS(=O)(=O)c1ccc(Cl)cc1)c1ncc(C(F)(F)F)cc1Cl	-9.4	11.8	0.2	-8.2	15.3	-9.9
COCC1CCCN(C(=O)c2cc(COc3ccc4ncccc4c3)on2)C1 (stereo not given)	-11.4	34.5*	14.4	25.0*	-4.3	9.1
COc1cccc(NS(=O)(=O)c2ccc(-n3cccn3)cc2)c1	-17.5	43.9*	16.2*	12.2	-0.4	3.7
Cn1c(=O)c([N+](=O)[O-])c(NCCCn2ccnc2)c2ccccc21	3.7	-3.6	15.3*	0.1	13.3	0.8
COC(=O)c1sccc1NC(=S)N1CCN(c2cccc(C)c2C)CC1	2.5	0.0	0.1	24.2*	-15.4	-6.9
CCc1ccc(-n2cc(-c3ccc(F)cc3)[n+]3c2SCCC3)cc1	-32.4	51.7*	0.9	-0.5	18.9	-13.0
Cc1ccc(NS(=O)(=O)c2ccc(-n3cccn3)cc2)nc1	4.5	-6.5	1.6	31.1*	11.9	-3.8
CCOc1ccc(-c2cc(C(=O)N/N=C/c3cccnc3)c3ccccc3n2)cc1	-4.2	-5.2	24.3*	13.0	-0.9	7.3
SMILES	M1 PAM	CHRM1 antagonist	M1 ag parental	CHO-K1 Ca antag	CHO-K1 Ca PAM	M1 ag
CC(C)Oc1cccc(-c2cc(C(=O)N3CCN(S(C)(=O)=O)CC3)c3ccccc3n2)c1	0.0	-3.3	5.1	6.8	15.3	3.7
O=C(c1ccco1)N1CCN(c2ccc(Cl)c(Cl)c2)CC1	-13.8	33.1*	5.8	26.2*	-14.6	-2.6
O=C(NC1CC2CCCC(C1)N2Cc1ccccc1)c1cccc(F)c1 (stereo not given)	-24.9	49.5*	0.0	-9.6	-8.3	-9.0
CC(C)Oc1ccccc1/C=N/NC(=O)c1ccc(F)cc1	22.0*	-22.4	0.8	-7.3	12.5	0.1
COc1ccc(OC)c(/C=N/NC(=O)c2c(C)nc3ccc(C)cn23)c1	10.8	-11.0	0.8	-7.7	8.7	-3.7
CCOC(=O)c1c(NC(C)=O)sc2c1CCC(C=O)=C2Sc1ccccc1	0.8	-4.3	-0.2	-8.3	14.4	-5.4
CCOC(=O)Cc1csc(NC(=O)c2csc(C)c2)n1	2.9	-5.1	8.2	-1.2	8.2	-0.4
Cc1c(CCOC(=O)CC23CC4CC(CC(C4)C2)C3)sc[n+]1CC(=O)c1ccccc1	-10.1	19.2	0.6	-14.3	18.9	-5.3
COC(=O)c1ccsc1NC(=O)CN1CCN(c2ccc(F)cc2)CC1	1.0	-22.9	1.8	-14.5	13.2	-1.6
CNCCOc1ccccc1-c1ccccc1	-4.4	3.6	0.5	-12.3	11.3	-6.0
Cc1ccc(C(C)C)cc1-n1nnc(-c2cccc(Cc3ccc4ccccc4c3)c2)c1C(C)O (stereo not given)	-2.7	9.5	0.3	-4.1	-0.2	-3.7
CCn1c(C)nc2cc(C(=O)NNC(=O)CN(C)S(=O)(=O)c3ccc(NC(C)=O)cc3)ccc21	-1.2	-0.2	0.0	-6.9	10.5	-1.2
S=c1[nH]ncn1/N=C/c1ccco1	-4.9	10.3	0.0	8.5	-4.5	-2.6
Cc1ccc(-c2c[n+](Cc3ccc(Cl)c(Cl)c3)c3n2CCC3)cc1	-22.1	23.8	-0.2	9.1	-7.8	-15.0
O=C(NCCc1ccccc1)C(=O)c1cn(CC(=O)N2CCCC2)c2ccccc12	7.0	-7.9	0.9	23.8*	-9.8	-4.3
COc1ccc2c(n1)Sc1nc3ccccc3nc1N2	-11.7	32.6	24.6*	28.1*	7.8	48.0*
Nc1c(N(CCC2=CCCCC2)C(=O)COc2ccc(F)cc2Cl)c(=O)[nH]c(=O)n1Cc1ccccc1	-4.4	10.8	0.2	-10.3	3.0	-1.0
COc1cccc(N2CCN(CC(=O)Nc3ccccc3C(=O)NCCc3ccccc3)CC2)c1	-12.0	22.3	3.6	-3.9	0.1	-3.6
CCN1CCN(CCNC(=O)c2ccc(CS(=O)c3ccc(Br)cc3)o2)CC1 (stereo not given)	-12.2	26.9	0.3	-1.5	-10.9	-3.7
O=S1(=O)CCC(NC(=S)Nc2ccccc2)C1 (stereo not given)	28.9*	-33.8	0.5	-14.9	22.1	1.7

Source: PubChem
